One experiment has as its target Albumin (Bos taurus) (UniProt P02769). Nature of the experiment: compounds binding labelled BSA control protein – biochemical, small-molecule microarray, Alexa647 label, 635/667 nm fluorescence, artefact control for SMM control protein annotation, profiling panel (AID 1118).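 Also: score merges 667 nm emission intensity and signal-to-noise per printed compound spot.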 Particulars: BSA-A647 binding, fluorescence 635 nm, higher = more signal.
Experiment [1] in a line: probe aXIP binding to arrayed compounds – biochemical, NeuroSMM set, 635/667 nm fluorescence, primary screen (AID 1119).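 Also: probe is the protein aXip251-270 applied at 1 µg/mL to compound-printed slides; binding of probe to printed compounds measured as 667 nm fluorescence plus signal to noise.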 As to conditions: small-molecule microarray, higher = more signal, called active from +8 up or from −8 down.
Experiment [2] is described as follows: probe aNOTCH3 binding on compound microarray – biochemical, small-molecule microarray, 635/667 nm fluorescence, primary screen (AID 1120).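 Also: probe is a biotin-tagged antibody raised against NOTCH3 rather than NOTCH3 protein; score merges spot fluorescence near 667 nm with spot signal to noise.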 Particulars: higher = more signal.
The nature of experiment [3]: probe aNOTCH2 binding on compound microarray – biochemical, small-molecule microarray, 635/667 nm fluorescence, primary screen (AID 1121).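 Also: score merges feature fluorescence read at 667 nm with its signal to noise.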 As to conditions: higher = more signal.
Experiment [4] deals with Carbonic anhydrase 2 (Homo sapiens) (UniProt P00918). Description: compounds binding carbonic anhydrase 2 – biochemical, small-molecule microarray, Alexa647-labelled CAII, profiling panel (AID 1122). As to conditions: CAII-A647 binding fluorescence, higher = more signal.
The nature of experiment [5]: COS7 lysate on small-molecule microarray, probe aHis, 635 nm (AID 1123).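 Also: z-score combines 667nm fluorescence intensity with signal-to-noise per printed compound spot.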 As to conditions: COS7 cell lysate, fluorescence, higher = more signal.
Experiment [6] in a line: probe aLAP1 signal on lysate-treated microarray – cell lysate, small-molecule microarray, COS7 lysate, primary screen (AID 1124).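 Also: lysate comes from COS7 cells expressing LAP1 and is applied at 0.3 µg/mL; score merges spot fluorescence near 667 nm with signal-to-noise over triplicate slides.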 Particulars: probe aLAP1, fluorescence, higher = more signal.
For the next experiment, the system named is Sam68 (KHDRBS1). Nature of the experiment: compounds binding KHDRBS1 protein – biochemical, small-molecule microarray, 635 nm fluorescence, primary screen (AID 1125).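 Also: score merges 667 nm channel intensity with signal to noise over triplicate slides.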 As to conditions: higher = more signal.
The test system of experiment [7] is Chordin-like protein 2 (CHRDL2). Description: compounds binding chordin-like 2 – biochemical, small-molecule microarray, 635 nm fluorescence, primary screen (AID 1126).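 Also: printed compound slides probed with Chrdl2 protein at 4 µg/mL for 1 h at 4 C; score merges 667 nm emission intensity with signal to noise over three replicate slides.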 As to conditions: fluorescence 635 nm, higher = more signal.
Experiment [8] concerns the target Concanavalin-A (Canavalia ensiformis) (UniProt P02866). Nature of the experiment: compounds binding concanavalin A lectin – biochemical, small-molecule microarray, Alexa647 label, 635 nm, artefact control for SMM control protein annotation, primary screen (AID 1127).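 Also: z combines 667 nm emission intensity with signal-to-noise across three replicate slides.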 Particulars: ConA-A647 binding fluorescence, higher = more signal.
A short description of experiment [9]: compounds binding Alexa647 anti-His antibody – biochemical, small-molecule microarray, 635 nm fluorescence, artefact control for SMM control protein annotation, primary screen (AID 1128).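 Also: score merges feature fluorescence with signal-to-noise for each printed compound spot.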 As to conditions: higher = more signal.
Experiment [10] relates to Human papillomavirus type 1a E7 protein (residues 1-88). Nature of the experiment: HPV1a E7 small-molecule binders, primary screen, biochemical, small-molecule microarray, residues 1-88, 635 nm (AID 1129). As to conditions: small-molecule microarray binding, fluorescence 635 nm; higher = more signal.
Experiment [11] concerns the target Focal adhesion kinase 1 (Homo sapiens) (UniProt Q05397). Description: PTK2 protein binding on printed compound slides – biochemical, small-molecule microarray, 635/667 nm fluorescence, BSA, DTT, primary screen (AID 1130).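 Also: composite of spot emission at 667 nm and signal to noise over triplicate slides.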 Particulars: 635 nm fluorescence, higher = more signal.
Experiment [12] has as its system Fibrinogen (Alexa647-labelled). Nature of the experiment: Alexa647-fibrinogen binding to printed small molecules – biochemical, small-molecule microarray, 635/667 nm fluorescence, artefact control for SMM control-protein annotation, profiling panel (AID 1131).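 Also: z-score merges 667 nm fluorescence with per-spot signal-to-noise over triplicate slides.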 Particulars: fibrinogen-A647 binding fluorescence, higher = more signal.
Experiment [13] concerns the target Follistatin (Homo sapiens) (UniProt P19883). Nature of the experiment: FST protein binding to printed compounds – biochemical, small-molecule microarray, 635/667 nm fluorescence, primary screen (AID 1132). As to conditions: 635 nm fluorescence, higher = more signal.
The target in experiment [14] is Fibroblast growth factor 2 (Homo sapiens) (UniProt P09038). Description: basic fibroblast growth factor binding to printed compounds – biochemical, small-molecule microarray, 635/667 nm fluorescence, primary screen (AID 1133). As to conditions: FGF2, fluorescence 635/667, higher = more signal.
Experiment [15] is described as follows: JC-1 mitochondrial potential readout, lung cancer cells – cell-based, A549, JC-1 fluorescence, basal, 24 h, 100 nL, profiling panel (AID 1138).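 Also: A549 lung adenocarcinoma cells under basal conditions with no added stimulus; test concentration not given here.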 As to conditions: higher = more signal.
The subject of a further experiment is Lefty1. Nature of the experiment: Lefty1 protein binding to printed compounds – biochemical, small-molecule microarray, 635/667 nm fluorescence, primary screen (AID 1139). As to conditions: fluorescence 635/667, higher = more signal.
Experiment [16] concerns wheat germ agglutinin (Triticum aestivum), Alexa647-labelled. Nature of the experiment: Alexa647-WGA lectin binding to printed small molecules – biochemical, small-molecule microarray, 635/667 nm fluorescence, artefact control for SMM control-protein annotation, profiling panel (AID 1140).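 Also: score merges 667 nm feature emission with signal to noise over triplicate slides.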 As to conditions: WGA-A647 binding, 635 nm fluorescence, higher = more signal.
Experiment [17] has as its target Luciferin 4-monooxygenase (Photinus pyralis) (UniProt P08659). Description: inhibition of purified Photinus pyralis luciferase – biochemical, luminescence, purified enzyme, 2006 set, primary screen (AID 1141).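 Also: cell-free assay with purified firefly luciferase at 100 ng per well in PBS; test concentration not given here.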 Particulars: purified firefly luciferase, SteadyGlo luminescence, 30 min; higher = more signal, called active from +8 up or from −8 down.

Calls of active or inactive are those of the source.

Sequence of Focal adhesion kinase 1 (Homo sapiens) (Q05397 whole entry, looked up): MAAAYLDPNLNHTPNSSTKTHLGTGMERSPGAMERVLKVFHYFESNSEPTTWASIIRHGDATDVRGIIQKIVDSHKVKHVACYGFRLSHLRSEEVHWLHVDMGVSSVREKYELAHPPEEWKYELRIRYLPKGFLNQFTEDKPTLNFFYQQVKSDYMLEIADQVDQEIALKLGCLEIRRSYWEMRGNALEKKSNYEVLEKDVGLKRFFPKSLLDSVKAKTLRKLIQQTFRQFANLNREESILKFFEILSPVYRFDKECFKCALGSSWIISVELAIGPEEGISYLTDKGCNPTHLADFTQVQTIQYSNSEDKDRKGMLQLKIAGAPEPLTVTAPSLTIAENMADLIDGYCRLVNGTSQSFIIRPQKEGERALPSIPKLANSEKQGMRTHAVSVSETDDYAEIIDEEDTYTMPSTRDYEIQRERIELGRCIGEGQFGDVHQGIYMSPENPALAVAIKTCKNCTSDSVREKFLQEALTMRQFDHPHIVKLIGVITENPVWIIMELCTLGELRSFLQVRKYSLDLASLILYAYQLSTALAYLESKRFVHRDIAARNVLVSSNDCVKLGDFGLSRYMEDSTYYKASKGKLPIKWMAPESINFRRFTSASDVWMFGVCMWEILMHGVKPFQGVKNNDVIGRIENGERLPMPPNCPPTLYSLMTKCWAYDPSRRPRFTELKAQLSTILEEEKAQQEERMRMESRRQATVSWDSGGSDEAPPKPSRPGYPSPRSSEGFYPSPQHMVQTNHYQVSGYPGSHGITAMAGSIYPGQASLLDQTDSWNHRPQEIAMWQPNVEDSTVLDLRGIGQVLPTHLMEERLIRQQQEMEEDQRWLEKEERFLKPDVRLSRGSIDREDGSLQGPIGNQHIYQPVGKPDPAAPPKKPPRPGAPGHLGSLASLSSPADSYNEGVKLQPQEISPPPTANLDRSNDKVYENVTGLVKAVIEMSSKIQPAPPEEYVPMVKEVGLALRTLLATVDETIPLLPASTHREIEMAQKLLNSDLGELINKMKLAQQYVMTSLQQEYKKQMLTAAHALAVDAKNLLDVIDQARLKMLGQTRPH
Sequence of Luciferin 4-monooxygenase (Photinus pyralis) (P08659 whole entry, looked up): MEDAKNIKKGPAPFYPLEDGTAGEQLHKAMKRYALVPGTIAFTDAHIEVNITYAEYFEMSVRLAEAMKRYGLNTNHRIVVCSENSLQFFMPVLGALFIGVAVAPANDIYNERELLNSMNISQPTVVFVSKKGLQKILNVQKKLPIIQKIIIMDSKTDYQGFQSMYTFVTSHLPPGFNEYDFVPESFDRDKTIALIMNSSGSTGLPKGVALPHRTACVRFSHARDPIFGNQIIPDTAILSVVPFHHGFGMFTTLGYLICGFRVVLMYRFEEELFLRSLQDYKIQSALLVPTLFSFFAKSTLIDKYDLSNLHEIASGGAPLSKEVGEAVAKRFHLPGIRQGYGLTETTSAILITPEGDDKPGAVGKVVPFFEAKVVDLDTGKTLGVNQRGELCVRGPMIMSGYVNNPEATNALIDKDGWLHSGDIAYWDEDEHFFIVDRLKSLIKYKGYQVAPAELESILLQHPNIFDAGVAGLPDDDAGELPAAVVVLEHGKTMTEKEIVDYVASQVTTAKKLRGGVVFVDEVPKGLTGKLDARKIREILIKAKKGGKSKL
Sequence of Follistatin (Homo sapiens) (P19883 whole entry, looked up): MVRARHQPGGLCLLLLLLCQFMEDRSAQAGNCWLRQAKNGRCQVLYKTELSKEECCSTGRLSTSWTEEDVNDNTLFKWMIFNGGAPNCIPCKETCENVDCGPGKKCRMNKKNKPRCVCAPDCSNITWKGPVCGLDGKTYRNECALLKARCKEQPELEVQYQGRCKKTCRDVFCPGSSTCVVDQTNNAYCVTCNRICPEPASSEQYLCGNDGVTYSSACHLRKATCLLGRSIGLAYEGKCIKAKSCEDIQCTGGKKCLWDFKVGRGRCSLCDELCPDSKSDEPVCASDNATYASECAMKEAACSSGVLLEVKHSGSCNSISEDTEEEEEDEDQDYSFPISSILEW
Sequence of Concanavalin-A (Canavalia ensiformis) (P02866 whole entry, looked up): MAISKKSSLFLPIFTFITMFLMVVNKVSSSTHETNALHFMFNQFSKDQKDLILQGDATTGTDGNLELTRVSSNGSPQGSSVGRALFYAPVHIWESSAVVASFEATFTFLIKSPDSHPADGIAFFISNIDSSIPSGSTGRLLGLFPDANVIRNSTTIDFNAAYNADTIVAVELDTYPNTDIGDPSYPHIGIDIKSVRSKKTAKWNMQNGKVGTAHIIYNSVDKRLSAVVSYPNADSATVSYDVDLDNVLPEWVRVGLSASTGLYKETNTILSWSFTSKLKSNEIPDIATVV
Sequence of Fibroblast growth factor 2 (Homo sapiens) (P09038 whole entry, looked up): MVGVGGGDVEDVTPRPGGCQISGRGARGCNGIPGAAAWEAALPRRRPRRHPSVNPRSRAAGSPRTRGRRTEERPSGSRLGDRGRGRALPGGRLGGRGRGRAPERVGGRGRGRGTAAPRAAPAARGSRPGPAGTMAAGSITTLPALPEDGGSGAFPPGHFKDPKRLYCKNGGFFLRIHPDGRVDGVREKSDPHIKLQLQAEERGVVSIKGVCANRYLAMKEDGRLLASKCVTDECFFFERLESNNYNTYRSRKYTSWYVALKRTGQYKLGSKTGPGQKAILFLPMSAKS
Sequence of Albumin (Bos taurus) (P02769 whole entry, looked up): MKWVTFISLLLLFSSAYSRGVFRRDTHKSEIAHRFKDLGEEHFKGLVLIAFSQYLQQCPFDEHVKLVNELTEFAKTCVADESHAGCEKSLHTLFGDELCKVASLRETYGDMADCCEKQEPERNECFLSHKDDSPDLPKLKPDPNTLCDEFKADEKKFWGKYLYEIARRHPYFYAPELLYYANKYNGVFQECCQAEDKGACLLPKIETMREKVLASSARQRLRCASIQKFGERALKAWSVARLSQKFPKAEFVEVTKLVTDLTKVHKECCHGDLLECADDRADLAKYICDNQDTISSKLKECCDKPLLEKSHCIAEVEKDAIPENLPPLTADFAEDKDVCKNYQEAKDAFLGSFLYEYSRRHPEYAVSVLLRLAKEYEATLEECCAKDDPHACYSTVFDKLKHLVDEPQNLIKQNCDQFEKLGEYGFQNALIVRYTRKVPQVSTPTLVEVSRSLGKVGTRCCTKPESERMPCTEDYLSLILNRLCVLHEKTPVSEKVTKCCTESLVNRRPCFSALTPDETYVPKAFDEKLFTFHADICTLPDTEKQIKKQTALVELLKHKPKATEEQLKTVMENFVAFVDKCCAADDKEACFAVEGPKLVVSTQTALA

Take `CC(C)(C)OC(=O)CC[C@@]1(C(=O)NCCN2CCOCC2)N=C(c2ccc(OCCCO)cc2)O[C@@H]1c1ccccc1CN=[N+]=[N-]`: the composite z-score in the experiment with Albumin (Bos taurus) is 0.812; in [2], 0.0488; in [3], -0.112; in experiment [4], 0.245; in experiment [5], 1.17; in [6], 0.59. Moreover, the composite z-score with Sam68 (KHDRBS1) is 0.696; in experiment [7], -0.743; in [8], 1.08; in experiment [9] it was 0.384; in [10], 0.372; in [11] it was 0.499. For the same compound, the composite z-score was 1.01 in [12]; -0.0674 in [13]; -0.495 in experiment [14]; -0.0313 with Lefty1; 0.608 in experiment [16]. Also, the composite Z-score in experiment [1] was 2.03 (inactive). Besides, the z-score in [15] was -0.293; in experiment [17], -4.33 (inactive).
As for `COCCCNC(=O)[C@@H]1c2ccccc2C(=O)N(Cc2ccc(OC(F)(F)F)cc2)[C@H]1c1ccc(CO)cc1`, the composite z-score was 0.348 in the experiment with Albumin (Bos taurus); -0.0074 in [2]; -0.174 in experiment [3]; 0.529 in [4]; 1.22 in experiment [5]; 1.28 in [6]. Further, the composite z-score in the experiment on Sam68 (KHDRBS1) was 0.859; in experiment [7], 0.286; in experiment [8], 0.874; in [9], 1.54; in experiment [10], 1.11; in experiment [11] it was 1.79. Besides, the composite z-score in experiment [12] was 0.654; in experiment [13] it was 1.14; in experiment [14] it was 0.722; with Lefty1 it was 0.541; in [16], 0.316. The composite Z-score in [1] was -0.274 (inactive). Besides, the z-score in experiment [15] is 2.03; in experiment [17] it was -0.0459 (inactive).
Turning to `O=C1[C@H]2C=C(I)[C@H](C[C@@H]2c2ccccc2)[C@@]12CO2`, the composite z-score in the experiment with Albumin (Bos taurus) is -0.406; in [2] it was -0.0647; in experiment [3], -0.153; in [4] it was -0.154; in experiment [5], -0.234; in experiment [6], -0.225. The composite z-score in the experiment on Sam68 (KHDRBS1) is 0.0643; in experiment [7], 0.664; in experiment [8], -0.267; in experiment [9], 0.214; in experiment [10], 0.0555; in experiment [11] it was -0.142. The composite z-score in experiment [12] is -0.347; in [13], 0.742; in [14] it was 0.111; with Lefty1, 0.334; in experiment [16], -0.1. Moreover, the composite Z-score in [1] is -0.623 (inactive). For the same compound, the z-score is 0.949 in [15] and -0.218 (inactive) in experiment [17].
For `COC(=O)[C@@]1(Cc2ccccc2)[C@H]2c3cc(C(=O)N4CCCC4)n(Cc4ccc(OC)c(OC)c4)c3C[C@H]2CN1C(=O)c1ccccc1`, the composite z-score with Albumin (Bos taurus) amounted to 0.909; in experiment [2], 1.11; in experiment [3] it was 0.204; in [4] it was 0.853; in experiment [5], 3.22; in experiment [6], 0.382. In addition, the composite z-score in the experiment on Sam68 (KHDRBS1) is 1.04; in [7] it was -1.05; in [8], 0.827; in experiment [9], 0.682; in [10] it was 1.27; in [11] it was 0.916. In addition, the composite z-score in [12] was 1.03; in experiment [13], 0.528; in experiment [14], -0.502; with Lefty1, -0.115; in experiment [16], 0.863. Also, the composite Z-score in experiment [1] was 0.651 (inactive). In addition, the z-score was 1.99 in experiment [15] and 2.75 (inactive) in experiment [17].
`CCOC(=O)C1=CC[C@@H](c2ccc(OC)cc2)N(S(=O)(=O)c2ccc(C)cc2)[C@H]1c1ccc(C)cc1`: the composite z-score in the experiment with Albumin (Bos taurus) is 0.446; in experiment [2], 0.0203; in experiment [3], -0.084; in [4], 0.222; in experiment [5] it was 1.99; in experiment [6], 0.423. The composite z-score with Sam68 (KHDRBS1) was 1.34; in [7], -0.554; in experiment [8] it was 0.669; in experiment [9] it was 1.23; in experiment [10], 1.18; in experiment [11], 0.389. The composite z-score in [12] was 0.844; in experiment [13], 0.633; in [14] it was -0.0931; with Lefty1, 0.333; in experiment [16], 0.803. Further, the composite Z-score in [1] is 0.477 (inactive). The z-score in experiment [15] is 3.2; in [17], 1.1 (inactive).
In the case of `COc1ccc([Si](C)(C)[C@H]2[C@H](CC(=O)N3Cc4ccccc4C[C@H]3CO)O[C@@]3(C(=O)N(C)c4ccccc43)[C@@H]2C)cc1`, the composite z-score in the experiment with Albumin (Bos taurus) was 0.656; in [2] it was 0.163; in experiment [3], -0.11; in experiment [4], 0.686; in experiment [5], 1.89; in [6], 0.941. Also, the composite z-score in the experiment with Sam68 (KHDRBS1) was found to be 1.28; in [7], 1.37; in experiment [8], 1.01; in experiment [9] it was 1.45; in experiment [10], 1.19; in experiment [11], 0.333. Moreover, the composite z-score in experiment [12] stood at 0.945; in experiment [13], 1.52; in experiment [14], 1.24; in the experiment with Lefty1, 1.58; in experiment [16], 0.938. Moreover, the composite Z-score in [1] was 0.673 (inactive). Besides, the z-score is 0.206 in [15] and -0.243 (inactive) in [17].

The values above are taken from PubChem BioAssay.
